Data: the supplement of paper PMC13380429

System: Vero E6 infected with SARS-CoV-2
Assay: inhibition of SARS-CoV-2 cytopathic effect; higher = more antiviral protection, active = above 15
Conditions: 48 h

Measured: inhibition of SARS-CoV-2 cytopathic effect

C=CC[N+]1([C@H]2C[C@H]3[C@@H]4CC[C@H]5C[C@H](O)[C@@H](N6CCOCC6)C[C@]5(C)[C@H]4CC[C@]3(C)[C@H]2OC(C)=O)CCCC1
inactive: 1 nM -0.55% | 8.33 nM -0.87% | 100 nM 2.36% | 833.33 nM 1.73% | 10000 nM 0.75%

CCc1[nH]c(=O)[nH]c1C(=O)c1ccncc1 [piroximone]
inactive: 1 nM -0.93% | 8.33 nM 5% | 100 nM 3.91% | 833.33 nM 3.62% | 10000 nM -1.11%

O=C1C=CC[C@@H]2[C@H]3CCCN4CCC[C@@H](CN12)[C@@H]34 [sophocarpine]
inactive: 1 nM -8.47% | 8.33 nM -10.7% | 100 nM -12.4% | 833.33 nM -12.3% | 10000 nM -13.3%

CCC(=O)OCC(=O)[C@@]1(OC(=O)CC)[C@@H](C)C[C@H]2[C@@H]3CCC4=CC(=O)C=C[C@]4(C)[C@@]3(Cl)[C@@H](O)C[C@@]21C [beclomethasone-dipropionate]
inactive: 1 nM -9.44% | 8.33 nM -9.23% | 100 nM -11.4% | 833.33 nM -9.54% | 10000 nM -6.97%

O=C(NS(=O)(=O)c1ccc(Br)s1)c1ccc(Cl)cc1Cl [tasisulam]
inactive: 1 nM -0.54% | 8.33 nM 5.25% | 100 nM 0.94% | 833.33 nM -0.93% | 10000 nM 4.37%

COc1ccc(S(=O)(=O)N2CCC[C@H]2C(=O)Nc2cc(C)cc(C)c2)cc1
inactive: 1 nM -4.61% | 8.33 nM -4.21% | 100 nM -5.02% | 833.33 nM -4.87% | 10000 nM 1.64%

NC[C@H]1O[C@H](O[C@H]2[C@H](O[C@@H]3O[C@H](CO)[C@@H](O)[C@H]3O)[C@@H](O)[C@H](N)C[C@@H]2N)[C@H](N)[C@@H](O)[C@@H]1O [ribostamycin-sulfate]
inactive: 1 nM 2.02% | 8.33 nM -0.235% | 100 nM -0.77% | 833.33 nM -1.25% | 10000 nM -0.88%

O=C(O)c1ccc2[nH]cc(CCCCN3CC=C(c4ccccc4)CC3)c2c1 [carmoxirole]
inactive: 1 nM 1.76% | 8.33 nM 1.65% | 100 nM -1.21% | 833.33 nM 0.28% | 10000 nM 0.69%

Nc1[nH]cnc2ncnc1-2 [adenine]
inactive: 1 nM 1.26% | 8.33 nM 0.3% | 100 nM 3.06% | 833.33 nM 6.45% | 10000 nM 3.2%

N[C@@H](CSS(=O)(=O)O)C(=O)O [S-sulfo-L-cysteine]
inactive: 1 nM -0.33% | 8.33 nM 1.82% | 100 nM -0.09% | 833.33 nM 1.93% | 10000 nM 0.23%

Ic1cc(-c2ccccc2)ncn1 [4-iodo-6-phenylpyrimidine]
inactive: 1 nM -0.63% | 8.33 nM 0.56% | 100 nM -2.43% | 833.33 nM 1.94% | 10000 nM -1.36%

Nc1nc(=O)c2c([nH]1)NCC(CNc1ccc(C(=O)N[C@@H](CCC(=O)O)C(=O)O)cc1)N2C=O (stereo not given in full) [leucovorin]
inactive: 1 nM -3.4% | 8.33 nM -3.52% | 100 nM -0.89% | 833.33 nM 1.42% | 10000 nM -0.745%

C[N+]1([O-])[C@@H]2CC[C@H]1C[C@@H](OC(=O)C(CO)c1ccccc1)C2 (stereo not given in full) [atropine-oxide]
inactive: 1 nM -2.53% | 8.33 nM -2.05% | 100 nM -1.67% | 833.33 nM -2.02% | 10000 nM -1.76%

Cc1ccc(NC2=NCCN2)c(Cl)c1 [tolonidine]
inactive: 1 nM 1.65% | 8.33 nM 0.34% | 100 nM 0.64% | 833.33 nM -0.01% | 10000 nM 0.42%

Nc1ncnc2c1c(-c1ccc(Cl)cc1)nn2-c1cccc(-c2cnnn2Cc2cccc(-c3ccccc3)c2)c1
inactive: 1 nM -2.81% | 8.33 nM -0.01% | 100 nM -1.05% | 833.33 nM -2.27% | 10000 nM -0.83%

CO/N=C1\C[C@]2(C[C@@H]3C[C@@H](C/C=C(\C)C[C@@H](C)/C=C/C=C4\CO[C@@H]5[C@H](O)C(C)=C[C@@H](C(=O)O3)[C@]45O)O2)O[C@H](/C(C)=C/C(C)C)[C@H]1C [moxidectin]
inactive: 1 nM -5.37% | 8.33 nM -7.08% | 100 nM -3.57% | 833.33 nM -4.07% | 10000 nM 2.53%

C[C@H](CCC(=O)O)[C@H]1CC[C@H]2[C@@H]3C(=O)C[C@@H]4CC(=O)CC[C@]4(C)[C@H]3CC(=O)[C@]12C [dehydrocholate-acid]
inactive: 1 nM -5.5% | 8.33 nM -4.18% | 100 nM -2.25% | 833.33 nM -2.84% | 10000 nM -7.01%

COc1ccc(CCCO[C@@H](Cn2ccnc2)c2ccc(OC)cc2)cc1
inactive: 1 nM -4.38% | 8.33 nM -5.95% | 100 nM -10.2% | 833.33 nM -1.69% | 10000 nM 0.39%

NCCC(O)(P(=O)(O)O)P(=O)(O)O [pamidronate]
inactive: 1 nM -0.49% | 8.33 nM 2.17% | 100 nM -0.58% | 833.33 nM -3.14% | 10000 nM -1.25%

O=C(O)c1ccccc1C(=O)Nc1ccc(S(=O)(=O)Nc2nccs2)cc1 [phthalylsulfathiazole]
inactive: 1 nM -0.6% | 8.33 nM 1.91% | 100 nM 1.2% | 833.33 nM 1.78% | 10000 nM -0.84%

O=C(O)Cc1ccc(CCNS(=O)(=O)c2ccc(Cl)cc2)cc1 [daltroban]
inactive: 1 nM -0.21% | 8.33 nM 3.04% | 100 nM -1.18% | 833.33 nM -0.76% | 10000 nM 1.78%

O=C(CN1C2=NCCN2c2ccccc21)c1ccc(-c2ccccc2)cc1
inactive: 1 nM -0.77% | 8.33 nM 3.75% | 100 nM 1.71% | 833.33 nM -0.84% | 10000 nM 14.8%

CC1(C)OC2(C)C(O)CC1CC2O (stereo not given) [epomediol]
inactive: 1 nM 7.71% | 8.33 nM 1.77% | 100 nM 4.4% | 833.33 nM 1.92% | 10000 nM 3.17%

O=C(CNC(=O)c1ccc(Cl)cc1)NO [benurestat]
inactive: 1 nM -3.63% | 8.33 nM -2.49% | 100 nM -1.54% | 833.33 nM -0.58% | 10000 nM 0.4%

C[N+]1(CCCCC[N+]2(C)CCCC2)CCCC1 [pentolinium]
inactive: 1 nM 2.83% | 8.33 nM 4.75% | 100 nM 5.22% | 833.33 nM 4.57% | 10000 nM 0.64%

CCCCC(=O)OCC(=O)[C@]1(O)Cc2c(O)c3c(c(O)c2[C@@H](O[C@H]2C[C@H](NC(=O)C(F)(F)F)[C@H](O)[C@H](C)O2)C1)C(=O)c1c(OC)cccc1C3=O [valrubicin]
inactive: 1 nM -0.61% | 8.33 nM 0.16% | 100 nM -0.18% | 833.33 nM 0.06% | 10000 nM -1.25%

COc1ccc(Cl)c(Nc2ncnc3cc(OCC4CCN(C)CC4)c(OC)cc23)c1
inactive: 1 nM -1.15% | 8.33 nM -0.25% | 100 nM -0.48% | 833.33 nM -6.41% | 10000 nM -13.8%

CC(C)NCCCn1c(Sc2cc3c(cc2I)OCO3)nc2c(N)ncnc21
inactive: 1 nM -3.36% | 8.33 nM -0.68% | 100 nM -0.95% | 833.33 nM -7.21% | 10000 nM -3.3%

Oc1ccc2c3c1O[C@H]1[C@@H](O)CC[C@@]4(O)[C@@H](C2)N(CC2CCC2)CC[C@]314 [nalbuphine]
inactive: 1 nM 2.57% | 8.33 nM 0.43% | 100 nM 0.27% | 833.33 nM 0.68% | 10000 nM 0.06%

Nc1n[n+]([O-])c2ccccc2[n+]1[O-] [tirapazamine]
inactive: 1 nM -0.88% | 8.33 nM 0.77% | 100 nM 2.11% | 833.33 nM 0.37% | 10000 nM 2.74%

NCc1ccc(S(N)(=O)=O)cc1 [mafenide]
inactive: 1 nM 0.46% | 8.33 nM 1.5% | 100 nM 1.54% | 833.33 nM 2.7% | 10000 nM -2.32%

O=C(O)c1cccnc1C(=O)O [quinolinic-acid]
inactive: 1 nM 1.12% | 8.33 nM -1.19% | 100 nM 0.73% | 833.33 nM -1.65% | 10000 nM -4.35%

CC[C@H]1OC(=O)[C@H](C)[C@@H](O[C@H]2C[C@@](C)(OC)[C@@H](O)[C@H](C)O2)[C@H](C)[C@@H](O[C@@H]2O[C@H](C)C[C@H](N(C)C)[C@H]2O)[C@](C)(OC)C[C@@H](C)C(=O)[C@H](C)[C@@H](O)[C@]1(C)O [clarithromycin]
inactive: 1 nM -4.37% | 8.33 nM -0.55% | 100 nM 2.36% | 833.33 nM 1.42% | 10000 nM -3%

CC(=O)c1cnc2ccc(-c3cc(Cl)c(O)c(Cl)c3)nc2c1N[C@H]1CC[C@H](CN(C)C)CC1
inactive: 1 nM -1.51% | 8.33 nM 0.72% | 100 nM -1.37% | 833.33 nM 0.11% | 10000 nM -5.46%

NC(=O)[C@@H](CC1CC1)[C@@H](CCC(F)(F)F)C(=O)N[C@H]1N=C(c2ccccc2)c2cccc(F)c2NC1=O
inactive: 1 nM -0.36% | 8.33 nM -1.04% | 100 nM -3.47% | 833.33 nM -3.05% | 10000 nM -5.54%

Oc1ccc(Cl)cc1Cc1cc(Cl)ccc1O [dichlorophen]
inactive: 1 nM -4.53% | 8.33 nM 0.22% | 100 nM -2.85% | 833.33 nM -2.86% | 10000 nM 1.46%

COc1cccc(-c2ccc([C@@H](Oc3cc(-c4ccc(C[C@H](N)C(=O)O)cc4)nc(N)n3)C(F)(F)F)cc2)c1
inactive: 1 nM -4.34% | 8.33 nM -0.04% | 100 nM 1.61% | 833.33 nM 0.52% | 10000 nM -1.29%
